Only some compounds are listed: those with a hit (about 3.8% of all), similar ones and a draw of the others.
NTR1 ag = agonists of human neurotensin receptor NTR1; NTR1-U2OS beta-arrestin-GFP spot imaging, agonist mode; activation, % at 20 µM; 330,000 tested, 0.17% active;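 active = activation at or above 40% of the spot to cytoplasm intensity ratio, with at least 20 cells analyzed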
Target sequence (P30989 whole entry, looked up): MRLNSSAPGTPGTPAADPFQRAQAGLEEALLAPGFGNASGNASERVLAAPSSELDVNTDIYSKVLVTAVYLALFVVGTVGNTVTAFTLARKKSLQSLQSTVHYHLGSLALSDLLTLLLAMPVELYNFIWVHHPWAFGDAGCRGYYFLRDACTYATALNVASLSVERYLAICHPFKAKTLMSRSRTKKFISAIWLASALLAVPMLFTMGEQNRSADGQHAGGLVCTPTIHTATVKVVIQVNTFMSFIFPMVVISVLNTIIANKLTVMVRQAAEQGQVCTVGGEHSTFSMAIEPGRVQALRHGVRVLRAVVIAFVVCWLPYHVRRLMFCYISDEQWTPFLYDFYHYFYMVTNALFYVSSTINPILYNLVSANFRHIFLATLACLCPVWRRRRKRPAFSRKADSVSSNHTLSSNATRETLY
A1 inh = inhibitors of the anti-apoptotic protein A1, read as caspase activation | MEF A1-2A-BIM cells, Caspase-Glo 3/7 luminescence, 3 h; percent of clofoctol response, vehicle zero | caspase activation, % (concentration not given with the values) | 330,000 tested, 0.066% active;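 active = over half of replicate activation scores above 10%, or exactly half above 10 with the replicate mean above 10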
697 NFkB inh = inhibitors of the PMA/ionomycin-induced NF-kB reporter in 697 B cells. 697 B-cell NF-kB luciferase reporter, 16 h. AID 435022. 330,000 tested, 0.33% active. inhibition, % at 4 µM; in the data active = inhibition above about 35%
Jurkat NFkB inh = lowers PMA/ionomycin-induced NF-kB signal in Jurkat cells. 330,000 tested, 0.53% active. PMA/ionomycin-induced NF-kB luciferase reporter, luminescence. inhibition, % at 4 µM. AID 435003; in the data active = inhibition above about 50%
Beta cell apopt = blocks beta cell apoptosis. INS-1E cytokine-induced death, ATP luminescence, 48 h; percent of positive-control rescue, neutral wells zero. protection from apoptosis, % (no concentration beside the values). 300,000 tested, 0.8% active;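 active = Every replicate reaches about 75%, or at least half do and their mean reaches it too, limit read from the data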;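 also: higher means more ATP so stronger rescue from cytokine killing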
Mdm2-MdmX inh = inhibitors of human Mdm2/MdmX interaction; 330,000 tested, 3% active; O15151+Q00987; AID 485346; SaOS-2 split-luciferase Mdm2/MdmX complementation, luminescence; inhibition, % at 8 µM;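 active = inhibition of at least 50% at 8 µM in the primary screen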
Mdm2 MdmX conf = human Mdm2/MdmX binding inhibition, confirmed. luminescent assay. inhibition, % at 8 µM. 10,000 tested, 55% active. AID 489028. shares compounds with Mdm2-MdmX inh; in the data active = inhibition above about 40%
Full FLuc ctr = full-length luciferase inhibition in Mdm2/MdmX counter-screen | shares compounds with Mdm2-MdmX inh | SaOS-2 full-length luciferase counterscreen, luminescence | inhibition, % at 8 µM | 6,200 tested, 77% active | AID 504607;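 active = mean inhibition at 8 µM reaching about 37%, which flags the compound as non-specific, limit read from the data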;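 also: p53-null SaOS-2 cells with luciferase driven by a doxycycline-inducible promoter; compound on cells about two nights before reading with doxycycline added after day one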
Numbers stand for hits; n = inactive; u = inconclusive; x = not tested or not shown.

SMILES	NTR1 ag	A1 inh	697 NFkB inh	Jurkat NFkB inh	Beta cell apopt	Mdm2-MdmX inh	Mdm2 MdmX conf	Full FLuc ctr
Cc1ccc(NC(=S)/N=C(\N)Nc2nc(C)c3cc(C)ccc3n2)c(C)c1	n	n	n	n	n	72	41	79
Nc1nc(Nc2ccccc2)nc(NCc2ccccc2)c1[N+](=O)[O-]	n	n	n	n	n	n	x	x
COc1ccc(C2=CN(Cc3ccccc3)CCC2=O)cc1	n	n	n	n	n	n	x	x
Cc1ccccc1COc1cccc(/C=N/NC(=O)c2nnn(-c3nonc3N)c2C)c1	n	n	n	n	n	51	n	87
Cc1cccc(NC(=O)C(C)OC(=O)c2ccccc2NS(=O)(=O)c2cc(C)c(C)c([N+](=O)[O-])c2)c1 (centres undefined)	n	n	n	n	n	62	n	x
Cc1ccc(OCc2ccc(C(=O)NN)o2)c([N+](=O)[O-])c1	n	n	n	n	n	n	x	x
O=c1oc2cc(Oc3c([N+](=O)[O-])cc(C(F)(F)F)cc3[N+](=O)[O-])ccc2c2c1CCCC2	n	n	n	n	x	66.6	n	x
CC(C)(C)[C@H]1C=C(C(=O)NCc2nc3ccccc3[nH]2)O[C@@H](OCc2ccc(CO)cc2)C1	n	n	n	n	n	53	54	93
Cc1ccc2nsnc2c1NC(=O)c1ccc(-c2cc(Cl)ccc2Cl)o1	n	n	n	n	n	60	n	x
COC(=O)c1ccc2nc(C3CCCCC3)c3c(c2c1)CCC3	n	n	n	n	x	n	x	x
O=C(Cn1cc(S(=O)(=O)Cc2cccc(F)c2)c2ccccc21)N1CCOCC1	n	n	n	n	x	n	x	x
Nc1nonc1-n1nnc(C(=O)N/N=C/c2ccc(F)cc2)c1-c1ccc2c(c1)OCO2	n	n	n	n	n	59	n	x
O=C(c1cc(-c2cccnc2)nc2ccc(Br)cc12)N1CCN(c2ncccn2)CC1	n	n	n	n	n	52	51	101
O=C1C=C(c2cccc(Br)c2)C[C@@H](c2ccc3c(c2)OCO3)C1	n	n	n	n	n	n	x	x
COc1cc(CNCCc2ccccc2)cc(Br)c1OCC(=O)Nc1ccccc1C	n	n	n	n	n	74.1	n	72.2
O=C(Cc1c(F)cccc1Cl)NNC(=O)c1cccs1	n	n	n	n	n	n	x	x
COC(=O)Cc1[nH]n(-c2nc3ccccc3s2)c(=O)c1C(C)=Nc1ccc(C)cc1	n	u	n	n	n	56	56	n
Nc1[nH]nc2nc(NCc3ccccc3)c3c(c12)CCN(Cc1ccccc1)C3	n	n	n	n	n	53	n	x
CC(C)(C)OC(=O)C[C@H]1C/C=C\C[C@H](CC(=O)NCCO)C(=O)NCCOC1=O	n	n	n	n	n	n	x	x
Cc1cc(=O)oc2cc(Oc3ccc([N+](=O)[O-])cc3[N+](=O)[O-])ccc12	n	n	n	n	n	60	65	52
CCN(CC)CCOc1ccc(Br)cc1	n	n	n	n	n	n	x	x
Cc1ccc(OCCCCNC2CCCC(C)C2C)c(C)c1 (centres undefined)	n	n	n	n	n	56	n	x
CCOC(=O)N1CCC(NC(=O)c2ccc3c(c2)N=C(CC)c2cc(C)ccc2S3)CC1	n	n	n	n	n	60.6	68.8	51.5
NC(=O)CSc1nnc(-c2ccccn2)n1Cc1ccco1	n	n	n	n	n	n	x	x
OCc1ccc(O)c2ncccc12	n	n	n	n	107	86	82	43
N=c1c(C(=O)NCC2CCCO2)cc2c(=O)n3ccccc3nc2n1Cc1ccccc1 (centres undefined)	n	n	n	n	n	n	x	x
O=C(Nc1ccc(OC(F)F)cc1)Nc1cccc(C(F)(F)F)c1	n	n	n	n	77.7	76.0	93.2	n
Cc1ccnc(N/C=C(\C#N)c2nc(-c3cccc(Br)c3)cs2)c1	n	n	n	n	n	53	n	x
